# Laboratory results taken from PubChem BioAssay (NCI).
# The panel holds about 83,000 compounds, 20% with a hit somewhere; the sample as a whole holds those more often.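 Plates (96-well) were seeded with cells, treated with compound at one concentration, and incubated for 48 hours before percent growth was determined.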 A number with no mark means an inactive call. Calls of active or inactive are those of the source. How the source made its calls: active means growth percent below 10; inactive means the rest.
# Experiments:
# Assay in all cases: NCI-60 one-dose screen, 48 h (100 = growth as untreated, 0 = no growth, -100 = all killed)
# HCT-15 colon = settings: 10 µM unless noted
# HT29 colon = settings: 10 µM unless noted
# SNB-75 CNS = settings: 10 µM unless noted
# SNB-19 CNS = settings: 10 µM unless noted
# U251 CNS = settings: 10 µM unless noted
# PC-3 prostate = settings: 10 µM unless noted
# SK-MEL-5 melanoma = settings: 10 µM unless noted
# UACC-62 melanoma = settings: 10 µM unless noted
# LOX IMVI melanoma = settings: 10 µM
# SK-MEL-28 melanoma = settings: 10 µM unless noted
SMILES,growth (HCT-15 colon),growth (HT29 colon),growth (SNB-75 CNS),growth (SNB-19 CNS),growth (U251 CNS),growth (PC-3 prostate),growth (SK-MEL-5 melanoma),growth (UACC-62 melanoma),growth (LOX IMVI melanoma),growth (SK-MEL-28 melanoma)
C=CCN1CCCC1=O,104%,96.3%,70.2%,93.1%,102%,94.6%,101%,86.1%,108%,108%
O=[N+]([O-])c1ccc(-c2nc(N(CCO)CCO)c3ccccc3n2)o1,-3.11% (active),-27.7% (active),-91.7% (active),-0.996% (active),7.6% (active),-0.975% (active),-99% (active),-71.6% (active),-65.6% (active),-64.8% (active)
Oc1ccc2ccccc2c1CN1CCOCC1,107%,110%,95.6%,110%,110%,99.9%,113%,111%,115%,107%
O=S(Cc1ccccc1)/C(=C/NC(=S)Nc1cc(Cl)ccc1Cl)c1ccccc1 (stereo not given),107%,97.4%,89.9%,104%,101%,94.1%,102%,98.6%,94.3%,109%
CC(=O)c1cccs1,99.5%,99.8%,96%,102%,101%,98.3%,110%,94.2%,93.1%,98.1%
CN1CCN(C(=S)S)CC1,100%,75.5%,105%,103%,102%,98.4%,111%,101%,87.9%,115%
CC(=O)C1C(=O)C(=O)N(c2cccc([N+](=O)[O-])c2)C1=O (stereo not given),102%,105%,93.9%,104%,97.3%,98.2%,107%,100%,105%,107%
Cn1/c(=N\N=C\c2ccccc2OCCO)sc2ccccc21,82.4%,109%,115%,96.7%,100%,76.5%,88%,90%,100%,124%
CC(=O)NNC(=S)N/C=C/c1c(C)ccc([N+](=O)[O-])c1[N+](=O)[O-],96.5%,105%,88.5%,113%,112%,97.2%,105%,98.5%,96%,101%
CC(C)(C)[Si](C)(C)OCC1OC(n2cnc3c(N)ncnc32)CC1OS(C)(=O)=O (stereo not given),115%,108%,97.4%,108%,91.7%,103%,98.5%,90.4%,95.4%,105%
CC(CC(CCC(=O)O)(c1ccccc1)c1ccccc1)N(C)C (stereo not given),95.6%,105%,99.6%,110%,92.3%,103%,95.5%,103%,98.8%,104%
CCOC(=O)c1cc(C)[nH]c(=O)c1C#N,101%,105%,85.7%,106%,102%,80.7%,107%,104%,97.7%,112%
C=C(OC(C)=O)c1ccccc1,114%,98.4%,98%,106%,89.8%,79.4%,101%,97%,94.4%,118%
Cc1ccccc1CC(N)C(=O)O (stereo not given),117%,107%,91.4%,108%,102%,90.4%,117%,103%,106%,115%
Cc1ccc(N2C(=O)c3cccc4c(N)c(S(=O)(=O)O)cc(c34)C2=O)cc1,105%,124%,111%,112%,96.7%,90%,102%,97.4%,95%,124%
